Data from PubChem BioAssay AID501 (PCMD, 2006).
About 35 (0.06%) of roughly 62,000 compounds were called active. Cut-off read from the data, not from the text of the source: active = inhibition above about 32% (passing the limit was not always enough); inconclusive = no clear call, values can overlap the other calls. Only a selection was taken, and actives are over-represented in it overall.

Biological target: Cathepsin S (Homo sapiens) (UniProt P25774)
Test: blockers of CTSS protease activity – biochemical, compound mixtures (AID 501);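 note: 0% = enzyme without compound and 100% = blank without enzyme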
Settings: recombinant cathepsin S, AMC dipeptide fluorescence, pooled mixtures; stronger effect = higher value;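 tested at 5 µM per compound within 10-compound mixtures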

Sequence of Cathepsin S (Homo sapiens) (P25774 115-331 limits assumed): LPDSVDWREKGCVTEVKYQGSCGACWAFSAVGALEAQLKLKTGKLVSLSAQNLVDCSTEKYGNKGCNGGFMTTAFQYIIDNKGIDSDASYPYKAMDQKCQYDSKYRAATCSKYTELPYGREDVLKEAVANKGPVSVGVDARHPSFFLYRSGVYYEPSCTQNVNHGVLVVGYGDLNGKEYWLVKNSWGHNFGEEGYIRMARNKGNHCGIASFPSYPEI

Q: For `CC1(C)CC(CCC(=O)Nc2ccccc2Cl)C(=O)O1` (centres undefined), which inhibition is on record?
A: -3.38% (inactive)

Q: `CCC(=O)NC(=Nc1nc2ccccc2s1)NC(=O)CC` was tested. Which inhibition did it give?
A: -2.2% (inactive)

Q: How did the inhibition turn out when `CCOC(=O)C1=C(CC)Nc2ccccc2N=C1NC(=O)c1cccc(S(=O)(=O)N2CCCC2)c1` was run?
A: -5.2% (inactive)

Q: `CCN(CC)C(=O)CSc1nnc(-c2ccc(S(=O)(=O)NCc3ccccc3Cl)cc2)o1` was tested. Which inhibition did it give?
A: 6.42% (inactive)

Q: `CC1(C)SC2c3ccccc3C(=O)N2[C@@H]1C(=O)NCc1ccco1` (some centres undefined) was tested. Which inhibition did it give?
A: -3.88% (inactive)

Q: With `COc1cc(C(=O)N(Cc2ccc(N(C)C)cc2)C2CCS(=O)(=O)C2)cc(OC)c1OC` (centres undefined) as the molecule, how does the inhibition read?
A: 0.64% (inactive)

Q: `CCOC(=O)c1c(C)[nH]c(C)c1C(=O)CSc1nc(N)cc(N)n1` was tested. Which inhibition did it give?
A: 5.32% (inactive)

Q: Which inhibition does the source give for `Cc1ccc(C(=O)Nc2ccc3c(c2)OCO3)cc1S(=O)(=O)N1CCCCC1` here?
A: 85.5% (active)

Q: For `O=C(C1CCCO1)N(Cc1ccccc1)c1ccccc1` (centres undefined), which inhibition is on record?
A: -2.27% (inactive)

Q: How did the inhibition turn out when `Cc1nn(-c2ccccc2)c2sc(C(=O)N(Cc3ccco3)C(C)C(=O)NC(C)(C)C)cc12` (centres undefined) was run?
A: 13.8% (inactive)

Q: `COC(=O)C1(S(=O)(=O)C2(C(=O)OC)CCCC2)CCCC1` was tested. Which inhibition did it give?
A: -5.82% (inactive)

Q: With `COc1ccccc1N1CCN(c2nc3ccccc3n3nnnc23)CC1` as the molecule, how does the inhibition read?
A: 8.24% (inactive)

Q: For `CCc1cc2c(=O)c(-c3ccon3)c(N)oc2cc1OC`, which inhibition is on record?
A: -1.48% (inactive)

Q: `CCOc1cc(C(=O)Nc2ncccn2)cc(OCC)c1OCC` was tested. Which inhibition did it give?
A: 31.7% (inactive)

Q: `Cc1cc(C)nc(SCc2ccccc2C#N)n1` was tested. Which inhibition did it give?
A: -2.31% (inactive)

Q: `COc1ccc(-c2ccc(-c3noc(-c4ccncc4)n3)c(OC)n2)cc1` was tested. Which inhibition did it give?
A: 6.8% (inactive)

Q: Which inhibition does the source give for `O=C(CN1CCN(c2ncc(C(F)(F)F)cc2Cl)CC1)Nc1ccc2c(c1)OCO2` here?
A: 13.5% (inactive)

Q: With `COc1ccc(Br)cc1S(=O)(=O)N1CCN=C1C` as the molecule, how does the inhibition read?
A: -2.2% (inactive)

Q: With `O=C(c1ccc(S(=O)(=O)N2CCOCC2)cc1)N1CCN(c2ccccc2)CC1` as the molecule, how does the inhibition read?
A: -24.7% (inactive)

Q: `CCC(C)Sc1nnc(-c2c[nH]c3ccccc23)n1CCOC` (centres undefined) was tested. Which inhibition did it give?
A: -1.22% (inactive)

Q: Which inhibition does the source give for `O=C(Nc1cccnc1)c1noc2c1CCCCC2` here?
A: 10.9% (inactive)

Q: How did the inhibition turn out when `COc1ccc(-c2cc3n(n2)CCc2nc4ccccc4n2-3)cc1` was run?
A: -5.35% (inactive)

Q: For `CN1CCN(CC(O)COCc2ccc3c(c2)OCO3)CC1` (centres undefined), which inhibition is on record?
A: 5.75% (inactive)

Q: Which inhibition does the source give for `CC(=O)Nc1cccc(NC(=O)c2c(-c3ccccc3)noc2C)c1` here?
A: -5.8% (inactive)

Q: With `c1ccc2c(c1)OCC(CNc1ncnc3nc[nH]c13)O2` (centres undefined) as the molecule, how does the inhibition read?
A: -0.615% (inactive)

Q: How did the inhibition turn out when `COc1ccc(N(CC(=O)NC(C)(C)C)C(=O)c2ccco2)cc1` was run?
A: 10.2% (inactive)

Q: How did the inhibition turn out when `Cc1ccc(-n2c(SCC(=O)Nc3ccc4c(c3)OCO4)nnc2-c2ccoc2C)cc1` was run?
A: 7.19% (inactive)

Q: `CCn1c(=O)cc(O)c2ccccc21` was tested. Which inhibition did it give?
A: 9.68% (inactive)

Q: `CC1CCCC(NC(=O)CN2CCN(Cc3ccc(Cl)cc3)C2=O)C1C` (centres undefined) was tested. Which inhibition did it give?
A: -3.54% (inactive)

Q: How did the inhibition turn out when `Cc1ccc(C(=O)NCC2CCCO2)o1` (centres undefined) was run?
A: 0.56% (inactive)

Q: With `CCOC(=O)CCCNC(=O)CN1C(=O)NC(CCc2ccccc2)C1=O` (centres undefined) as the molecule, how does the inhibition read?
A: -3.72% (inactive)

Q: How did the inhibition turn out when `CCOC(=O)c1sc(=S)n2c1[nH]c(=O)c1ccc(C(=O)OC)cc12` was run?
A: -0.96% (inactive)

Q: With `Cc1c2cnn(-c3ccccc3)c(=O)c2c(C)n1CCCC(=O)N1CCN(C)CC1` as the molecule, how does the inhibition read?
A: -3.9% (inactive)

Q: For `COc1cc2ccccc2cc1C(=O)Nc1ccc(S(=O)(=O)Nc2cc(C)on2)cc1`, which inhibition is on record?
A: -7.28% (inactive)

Q: For `CC(=O)Nc1nc(C)c(Cc2ccccc2)c(=O)[nH]1`, which inhibition is on record?
A: -3.33% (inactive)

Q: How did the inhibition turn out when `CCN(CC)P(=O)(/C(Cl)=C\Nc1c(C)n(C)n(-c2ccccc2)c1=O)N(CC)CC` was run?
A: 0.845% (inactive)

Q: `O=C(CC(NS(=O)(=O)c1ccc(Cl)cc1)c1ccco1)NC1CCCC1` (centres undefined) was tested. Which inhibition did it give?
A: -2.72% (inactive)

Q: How did the inhibition turn out when `N#Cc1nc(N)nc(N(c2ccccc2)c2ccccc2)n1` was run?
A: 49.2% (active)

Q: How did the inhibition turn out when `O=C(c1ccc2c(c1)C(=O)N(c1ccc(Cl)cc1)C2=O)N1CCN(c2ccccn2)CC1` was run?
A: 2.28% (inactive)

Q: `CCc1ccccc1NC(=O)c1cccs1` was tested. Which inhibition did it give?
A: 8.09% (inactive)

Q: Which inhibition does the source give for `Cc1cc(Nc2cccc(C)c2C)n2ncnc2n1` here?
A: -1.92% (inactive)

Q: With `Fc1ccc2[nH]c3c(N4CCN(Cc5ccc6c(c5)OCO6)CC4)ncnc3c2c1` as the molecule, how does the inhibition read?
A: -6.06% (inactive)

Q: How did the inhibition turn out when `Cn1c(=O)[nH]c(=O)c2c1nc(CN(Cc1ccccc1)Cc1ccccc1)n2CCN1CCOCC1` was run?
A: 2.01% (inactive)

Q: For `CCCCc1cc(=O)oc2cc(C)cc(OCc3nn[nH]n3)c12`, which inhibition is on record?
A: 1.43% (inactive)

Q: How did the inhibition turn out when `CC(C)(CSc1nncn1/N=C/c1ccco1)NS(=O)(=O)c1ccc(Cl)cc1` was run?
A: 6.83% (inactive)

Q: How did the inhibition turn out when `O=C(NCCc1ccco1)c1nn(Cc2ccccc2)c(=O)c2ccccc12` was run?
A: 11.9% (inactive)

Q: How did the inhibition turn out when `CN1CCN(Cc2c(O)ccc3c2oc(=O)c2ccccc23)CC1` was run?
A: 6.08% (inactive)

Q: How did the inhibition turn out when `Cc1ccc2c(c1)N(C(=O)CCC(=O)N1CCc3ccccc3C1)CCO2` was run?
A: -12.7% (inactive)

Q: Which inhibition does the source give for `Cn1c(C(=O)NCCCN2CCN(c3cccc(Cl)c3)CC2)cc2c(=O)n(C)c3ccccc3c21` here?
A: 33% (active)

Q: Which inhibition does the source give for `CC(C)NS(=O)(=O)c1ccc(OCC(=O)Nc2ccc3c(c2)OCCO3)cc1` here?
A: 22.9% (inactive)

Q: `COC(=O)c1ccc(NC(=O)CN(c2ccc(C)cc2)S(=O)(=O)c2c(C)n[nH]c2C)cc1` was tested. Which inhibition did it give?
A: -7.46% (inactive)

Q: For `O=C(O)c1ccc(-n2cccc2)cc1O`, which inhibition is on record?
A: 5.17% (inactive)

Q: Which inhibition does the source give for `Cc1ccsc1C(C(=O)NC1CCCCC1)N(C(=O)Cc1cccs1)C1CC1` (centres undefined) here?
A: 6.71% (inactive)

Q: `CC1(C)CCCC2=C1CC1C(=O)N(c3ccccc3)C(=O)C1C2` (centres undefined) was tested. Which inhibition did it give?
A: 8.69% (inactive)

Q: For `COc1ccc(C(c2nnnn2Cc2cccs2)N2CCN(c3ccccc3)CC2)cc1OC` (centres undefined), which inhibition is on record?
A: -6.06% (inactive)

Q: With `CSCCC(NS(=O)(=O)/C=C/c1ccccc1)C(=O)N1CCC(C)CC1` (centres undefined) as the molecule, how does the inhibition read?
A: -1.31% (inactive)

Q: `Cc1cc(Cl)ccc1N1C(=O)CC(SCCC(=O)O)C1=O` (centres undefined) was tested. Which inhibition did it give?
A: 1.91% (inactive)

Q: `CC1CCCC(N2CCN(C(=O)c3ccc(F)cc3)CC2)C1` (centres undefined) was tested. Which inhibition did it give?
A: -4.6% (inactive)

Q: With `CC(C)N1C(=O)C2C(C(=O)NC3CCCCC3)C3C=CC2(O3)C1C(=O)NC1CCCC1` (centres undefined) as the molecule, how does the inhibition read?
A: -8.37% (inactive)
